A selection: hits, their analogues and other compounds. The true share with any hit is near 11%.
BAZ2B inh – inhibitors of human BAZ2B bromodomain | 360,000 tested, 4.4% active | Potency, µM (highest dose often 114 µM), for inactives: at the top dose activity change, negative = inhibition, hits mostly inhibitors | AlphaScreen BAZ2B-H3K14Ac peptide displacement | Q9UIF8; further: on the % scale 0 is the no-effect control and ±100 the full control effect; nearly all actives have a fitted effect of over 60% in size
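BAZ2B 50 nM plus b-H3(5-23)K14Ac 50 nM, PBS pH 7.4/0.01% Tween-20, 30 min RT; compound added (max 110 uM), 30 min RT; streptavidin donor/Ni-chelate acceptor beads 10 ug/mL final, 20 min dark; AlphaScreen read.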
L3MBTL1 block – inhibitors of human L3MBTL1; Q9Y468; AlphaScreen L3MBTL1–H3K9me1 peptide binding; Potency, µM (top dose mostly 57.1 µM), for the others: at the top dose activity, negative = inhibition, most hits filed as inhibitors; 230,000 tested, 0.66% active; further: on the % scale 0 is the no-effect control and ±100 the full control effect; nearly all actives have a fitted effect of over 60% in size
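Displacement of a biotinylated histone H3(1-15) peptide monomethylated at Lys9 (75 nM) from L3MBTL1 (50 nM) was measured by AlphaScreen after a 30 min room-temperature compound incubation; cefsulodin titration served as intraplate control.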
JMJD2A Tudor inh – blocks the human JMJD2A Tudor domain | AlphaScreen JMJD2A-Tudor / H3K4me3 peptide binding | Potency, µM (doses to about 114 µM), for inactives: at the top dose activity change, negative = inhibition, most hits filed as inhibitors | 390,000 tested, 4.4% active | AID 504339; further: on the % scale 0 is the no-effect control and ±100 the full control effect; nearly all actives have a fitted effect of over 50% in size
HP1b chromo inh – blocks HP1-beta chromodomain binding to methylated histone tails. Potency, µM (highest dose often 114 µM), inactives show at the highest dose activity change, negative = inhibition, hits mostly inhibitors. 390,000 tested, 0.56% active. AID 540317. AlphaScreen HP1-beta / biotin-H3K9me3 peptide binding; further: nearly all actives have a fitted effect of over 70% in size
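AlphaScreen: HP1-beta (50 nM) preformed 30 min with biotin-H3(1-18)K9me3 peptide (50 nM) in PBS pH 7.4, 0.01% Tween-20. Compound added for 30 min at RT, then streptavidin donor/nickel chelate acceptor beads (10 ug/mL) for 30 min.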
G9a inh – blocks human histone lysine methyltransferase G9a. 350,000 tested, 8.8% active. Potency, µM (top dose mostly 102 µM), inactives show top-dose activity, negative = inhibition, actives largely listed as inhibitors. AID 504332. Q96KQ7. G9a H3K9 monomethylation, AlphaScreen, 2 h; further: on the % scale 0 is the no-effect control and ±100 the full control effect; nearly all actives have a fitted effect of over 75% in size
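Using a bead-based AlphaScreen, monomethylated H3K9 product from 2 h room-temperature reactions (G9a 20 nM, peptide 500 nM, SAM 20 uM) was detected with 0.5 ug/mL rabbit anti-H3K9me1 antibody.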
Starred values were filed as active, the others as inactive; u = inconclusive; x = not tested or not shown; [ ] = another dose, or the depositor's remark. The call rests on the fitted dose curve; in most records, active means well fitted inhibition curve with a large enough effect; inconclusive means small, poorly fitted or top-dose-only effect; inactive means no such curve, though single readings can be large or run the other way. Potency means the concentration at half of the fitted maximal effect.

SMILES	BAZ2B inh	L3MBTL1 block	JMJD2A Tudor inh	HP1b chromo inh	G9a inh
O=C1/C(=C/c2ccc([N+](=O)[O-])cc2)CCc2ccccc21	32µM*	x	x	x	u
CCOC(=O)C1CCN(S(=O)(=O)c2ccc3oc(=O)ccc3c2)CC1	-7%	x	2%	14%	9%
COc1ccc(-c2cc(-c3n[nH]c(=S)n3-c3ccccc3Cl)[nH]n2)cc1	-35%	-17%	-20%	20%	7.9µM*
CN(c1ncnc2onc(-c3cccc(Cl)c3)c12)C1CCCCC1	27%	x	29%	74%	23%[59 µM]
COc1cccc(C(=O)NC(=S)Nc2ccc3oc(=O)ccc3c2)c1	3%	3%	-26%	17%	40µM*
Cc1cccc(N=C2NC(=O)/C(=C/c3cccnc3)S2)c1C	-18%	-9%	-26%	6%	u
Cc1ccc(C)c(N2CCN(C(=S)Nc3ccc4nc(N5CCN(C)CC5)cc(C)c4c3)CC2)c1	-18%	x	-21%	38%	40µM*
COc1ccc(CNC(=O)c2oc3c(c2C)-c2nn(Cc4ccc(Cl)cc4)cc2CC3)cc1	-14%	x	-6%	31%	3%[59 µM]
COc1cc(/C=N/n2cnnc2)ccc1OCCOc1ccccc1	-3%	1%	-21%	17%	-24%
COc1ccccc1C(C)NCC(=O)NC(=O)NCc1ccco1 (stereo unspecified)	50µM*	-13%	u	-8%	-7%[59 µM]
COc1ccc(-c2sc3ccccc3c2-c2ccc(O)cc2)cc1	x	-1%	-30%	6%	x
CC1CCCCN1C(=O)CNCC1CCCO1 (stereo unspecified)	-15%	-4%	0.89µM*	u	2%
CCOc1ccc(NC(=O)COC(=O)c2cc(=O)c3ccccc3o2)cc1	10%	4%	-5%	48%	20µM*
CC(=O)Nc1ccc(S(=O)(=O)N(C)CC(=O)OCC(=O)N2CCc3ccccc32)cc1	2%	x	5%	33%	50µM*
COc1ccc(NC(=O)CSc2nc3ccccc3n2CC(=O)N(C)C2CCCCC2)cc1	-19%	x	-6%	28%	-2%[12.7 µM]
CCN(CC)CCC(c1cc(OC)c(OC)c(OC)c1)c1c(OC)cc(OC)c2c(C)cc(=O)oc12 (stereo unspecified)	9%	x	-25%	16%	17%[59 µM]
N#Cc1nc(-c2ccccc2)oc1N1CCCCC1	-33%	-12%	-16%	-19%	u
COc1ccccc1NC(=O)c1ccc(NC(=O)c2ccco2)cc1	0%	x	-3%	31%	u
Cc1ccc(S(=O)(=O)N2CCC(C(=O)OC(C)C(=O)N3CCOCC3)CC2)cc1 (stereo unspecified)	9%	-3%	u	26%	-22%
COc1ccc(NC(=O)COc2ccccc2C)cc1S(=O)(=O)N1CCCCC1	-4%	0%	-27%	17%	50µM*
CC1CCc2cc(F)cc3c2N1C(=O)C(C(=O)Nc1cnccn1)C3=O (stereo unspecified)	x	x	-18%	-17%	x
CN1CCN(c2oc(-c3ccc(OCc4ccc(Cl)cc4)cc3)nc2C#N)CC1	x	x	-18%	20%	x
O=C(O)c1ccc(N2C(=O)CC(N3CCN(c4cccc(C(F)(F)F)c4)CC3)C2=O)cc1 (stereo unspecified)	7%	-2%	-5%	91%	40µM*
COc1ccc2c(=O)cc(CO)oc2c1	x	-8%	-12%	100%	x
O=C(Cc1ccc([N+](=O)[O-])cc1)N/N=C/c1ccc([N+](=O)[O-])o1	u	-14%	-23%	19%	u
CCN(CC)S(=O)(=O)c1ccc(Cl)c(C(=O)NCc2ccccc2Cl)c1	-5%	1%	2%	62%	11%[59 µM]
O=C(O)C(c1ccccc1)N1C(=O)/C(=C\c2ccc(O)c(O)c2)SC1=S (stereo unspecified)	8.9µM*	x	20µM*	25µM*	7.9µM*
CCOC(=O)c1cc(S(=O)(=O)NCc2ccc(C)cc2)[nH]n1	50µM*	x	-15%	22%[57 µM]	5.6µM*
COc1ccccc1NS(=O)(=O)c1cc(NC(=O)C2CC2)ccc1N1CCOCC1	-35%	10%	x	x	8.9µM*

Screening results as filed in PubChem BioAssay.
